The list is not random: actives were taken first. Their share in the collection is about 3.5%.
MITF inh: inhibitors of human MITF. inhibition, % at 2.6 µM. O75030. AlphaScreen MITF homodimerization, bead proximity signal. AID 1259374. 650,000 compounds, 0.91% hits; in the data active means inhibition above about 50%;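 further: 0% = vehicle wells with protein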
GPR151 ag: human GPR151 activation; Q8TDV0; PathHunter beta-arrestin GPR151 cells, luminescence; activation, % at 11.2 µM; 650,000 compounds, 1% hits; in the data active means activation above about 4.9%;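 further: 0% = median of compound wells and 100% = cells with positive control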
TEAD-YAP inh: TEAD-YAP interaction inhibition. HEK-TIYL cells, TEAD-Gal4/YAP UAS-luciferase luminescence. inhibition, % at 9.12 µM. 640,000 compounds, 1.4% hits; in the data active means inhibition above about 32%;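 further: 0% = median of test compound wells and 100% = reference inhibitor wells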
FBW7 act: human FBW7 E3 ligase activation, primary screen; AlphaScreen FBW7–phospho-cyclin E peptide binding, activator screen; normalized activity (activation), % at 26.1 µM; 650,000 compounds, 0.13% hits; in the data active means normalized activity above about 1.9%;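 further: purified mutant Fbw7 with reduced substrate affinity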
Target sequence (Q969H0 whole entry, looked up): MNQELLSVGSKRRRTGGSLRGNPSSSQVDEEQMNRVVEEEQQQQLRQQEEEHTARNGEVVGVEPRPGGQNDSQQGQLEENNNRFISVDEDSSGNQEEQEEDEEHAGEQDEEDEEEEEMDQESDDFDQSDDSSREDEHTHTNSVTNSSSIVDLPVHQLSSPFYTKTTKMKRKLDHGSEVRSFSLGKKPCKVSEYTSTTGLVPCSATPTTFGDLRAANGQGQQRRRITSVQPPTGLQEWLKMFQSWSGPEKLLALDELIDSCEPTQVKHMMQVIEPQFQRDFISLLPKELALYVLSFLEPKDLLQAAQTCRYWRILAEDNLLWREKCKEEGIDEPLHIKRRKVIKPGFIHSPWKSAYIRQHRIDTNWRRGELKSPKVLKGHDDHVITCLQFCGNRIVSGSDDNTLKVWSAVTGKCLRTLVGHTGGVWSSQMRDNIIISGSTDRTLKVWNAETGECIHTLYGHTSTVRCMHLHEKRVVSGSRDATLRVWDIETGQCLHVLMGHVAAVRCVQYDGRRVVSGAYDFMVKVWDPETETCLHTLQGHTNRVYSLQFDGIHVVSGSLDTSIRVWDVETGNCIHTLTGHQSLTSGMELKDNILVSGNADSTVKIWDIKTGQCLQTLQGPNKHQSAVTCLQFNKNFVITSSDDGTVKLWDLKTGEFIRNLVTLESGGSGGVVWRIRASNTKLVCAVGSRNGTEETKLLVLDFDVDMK
Numbers without * were called inactive.

SMILES	MITF inh	GPR151 ag	TEAD-YAP inh	FBW7 act
N#Cc1ccccc1Nc1cc(NC(=O)Cc2ccc([N+](=O)[O-])cc2)ncc1C(F)(F)F	14.8	-1.6	39.9*	-0.1
CC1CCN(c2nc(-c3ccc(C(C)(C)C)cc3)nc3ccccc23)CC1	-2.5	-0.3	49.4*	0.1
CCOC(=O)CCCCC(=O)c1[nH]c(=O)[nH]c1CSC(=N)N	44.9	-0.3	-7.7	0.1
CC(=NC#N)c1c(C(F)(F)F)[nH]n(-c2nc3ccccc3s2)c1=O	2.4	-7.4	41.6*	0.1
Cc1ccccc1N=c1scc(-c2ccc3c(c2)NC(=O)CO3)n1Cc1ccco1	0.0	0.1	48.0*	-0.1
CC(CNc1ccc(Cl)cc1[N+](=O)[O-])NS(=O)(=O)c1ccc(Cl)cc1 (stereo not given)	4.0	-1.5	-7.0	0.0
O=C(N/N=C/c1cc(Br)c(O)c(Br)c1)c1cc(O)c(O)c(O)c1	89.6*	1.6	0.8	-0.3
C=CCSC1=C(C#N)C(c2ccc(OCc3ccccc3)cc2)CC(=O)N1 (stereo not given)	-9.9	-0.1	32.9*	0.1
CCC(=O)N(CCc1ccccc1)Cc1cc2cccc(C)c2n2nnnc12	7.1	0.7	-6.1	0.1
CC(=O)CCc1ccc(OCCCSc2ncccn2)cc1	1.2	-0.2	-37.9	-0.1
CC(C)c1ccc(C2C(C#N)=C(N)OC(N)=C2C#N)cc1	-6.6	-0.4	-2.0	-0.2
Oc1ccccc1CNc1ccc(F)cc1	-1.3	1.3	-5.6	0.0
COc1ccc(-c2cn3ccccc3n2)cc1	4.7	-8.9	66.3*	-0.1
COc1ccc(CCNC(=O)CN(C)S(=O)(=O)c2ccc(Br)cc2)cc1	9.0	1.7	-9.2	0.2
COc1ccc(-n2nc(C(=O)NCC(=O)Nc3ccc(OC)c(OC)c3)c3ccccc3c2=O)cc1	3.3	-0.4	-5.6	0.0
Cc1cccc(N(C)S(=O)(=O)c2ccc3c(c2)oc(=O)n3C)c1	13.0	-0.6	46.1*	0.0
c1ccc(-n2cnc3c(NCCN4CCOCC4)nc(Nc4ccc(N5CCOCC5)cc4)nc32)cc1	18.0	4.1	58.9*	-0.2
O=C1C(=C2SCCS2)CC/C1=C\c1ccco1	91.5*	3.0	18.5	-0.7
OC1CCN(c2ncn(-c3ccc(Nc4nccc(-c5cccc(N6CCOCC6)c5)n4)cc3)n2)CC1	-9.1	0.7	81.8*	0.1
COc1ccc(C(=O)N2CCN(c3ccc([N+](=O)[O-])c(NCCc4ccc(OC)c(OC)c4)c3)CC2)cc1Cl	-0.9	-1.6	58.7*	-0.2
OCCC1CN(Cc2ccc3c(c2)OCCO3)CCN1Cc1cccs1 (stereo not given)	-12.9	0.1	-1.5	-0.1
O=C(/C=C/Nc1ccc(F)cc1F)c1ccccc1	-23.2	-1.9	83.9*	0.0
CCN1CCN(CC(=O)Nc2ccc(C)cc2)C(=O)C1=O	6.6	1.2	-9.3	0.3
COc1cccc(-c2nnc(-c3cc4cc(OC)ccc4oc3=O)o2)c1	9.2	1.1	2.5	0.1
Nc1cccc(-c2nc3cc(S(=O)(=O)c4ccc5oc(-c6cccc(N)c6)nc5c4)ccc3o2)c1	8.8	1.9	5.9	0.3
SMILES	MITF inh	GPR151 ag	TEAD-YAP inh	FBW7 act
CCN(CC)CCNc1c2c(nc3nnnn13)CCCC2	11.1	0.4	3.1	-0.2
Cc1cncc2cccc(S(=O)(=O)N3CCCN(C(=O)CN)C[C@@H]3C)c12	16.2	0.9	36.0*	0.1
CC(C)(C)C(=O)Nc1ccc(C(=O)CCl)cc1	19.9	-1.3	-3.2	0.1
COc1ccc(N2C(N)=C(C#N)C(c3ccsc3)C3=C2CCCC3=O)cc1 (stereo not given)	10.1	0.8	45.2*	0.4
Cc1ccc(NC2CC(=O)N(C3CCCCC3)C2=O)cc1 (stereo not given)	12.0	-0.5	-1.3	0.1
CSC1=NSC2=NC(=O)/C(=C\c3ccc(C)o3)C(=N)N12	17.4	-1.9	-26.2	0.2
c1ccc(Cc2nc3ccc(Nc4nccc(-c5cncc(N6CCOCC6)c5)n4)cc3o2)cc1	-7.1	-0.4	28.8	-0.1
CCCC(=O)N(CC)c1ccccc1C	5.5	0.4	-2.1	0.2
COc1ccc(OC)c(C(=O)COC(=O)c2ccc(O)cc2)c1	-5.4	-0.5	-13.7	-0.1
O=C(O)CSc1nc2ccccc2n1CC(=O)NC1CCCCC1	0.8	-0.9	-2.5	1.9*
Cn1cc(CN2CCN(Cc3nccn3C)CC2)c(-c2ccc3c(c2)OCCO3)n1	2.3	4.3	0.0	0.0
Cc1ccc(NC(=O)CCC(=O)NNC(=O)Nc2ccccc2)cc1C	-18.4	-0.2	6.0	0.1
O=C(c1cc(-c2ccc(Cl)cc2)on1)N1CCCCCC1	12.2	0.6	-40.7	0.0
O=C(Nc1cccc(OC(=O)c2ccc(F)c(S(=O)(=O)N3CCOCC3)c2)c1)c1ccccc1	-2.8	-0.8	32.2*	-0.1
CC[C@H](Cn1nnc2ccccc2c1=O)NC(=O)Cn1cnc2ccccc21	-3.2	0.5	17.8	0.0
O=C(N/N=C/c1c(O)ccc2ccccc12)c1ccccc1O	-31.2	1.0	75.2*	-0.1
COc1ccc(C(=O)Nc2sc3c(c2C(=O)O)CCC3)cc1	-2.9	0.5	39.6*	0.0
CCN(CC)C(=O)CSc1ccc(C(=O)N2CCc3ccccc3C2)cc1[N+](=O)[O-]	-4.4	-0.5	1.6	-0.1
CC(C)n1cnc2c(NCc3nc4ccccc4[nH]3)nc(NCc3cccnc3)nc21	18.1	-2.2	58.9*	-0.1
CCC(=O)/C=C/n1c(=S)oc2ccccc21	-12.3	1.0	54.7*	-0.2
O=C(COc1ccccc1)NC(c1ccco1)c1cc(Cl)c2cccnc2c1O (stereo not given)	24.8	-0.8	85.3*	-0.4
COc1ccc(OCCn2cc(C(=S)N3CCOCC3)c3ccccc32)cc1	2.6	0.6	32.2*	-0.2
CCOc1ccccc1-c1csc(NC(=O)CC(C)(C)C)n1	5.8	0.2	11.3	0.2
O=C(/C=C/Nc1ccccc1I)c1ccccc1	-1.4	-4.8	91.2*	-0.2
c1cc(Nc2nc(NCCN3CCOCC3)c3ncn(-c4ccsc4)c3n2)ncn1	10.6	-0.1	37.0*	0.2
SMILES	MITF inh	GPR151 ag	TEAD-YAP inh	FBW7 act
O=c1[nH]nc(C(F)(F)F)c(=O)[nH]1	3.5	-0.1	5.5	-0.1
O=C(CCl)N(c1ccccc1)c1ccccc1	24.5	-2.5	66.4*	-0.1
COc1cc2c(cc1OC)[C@@H]1C(=O)c3ccc4c(c3O[C@@H]1CO2)C=CC(C)(C)O4	-3.6	1.5	68.9*	-0.1
COC(=O)c1ccc2c(=O)n(Cc3ccccc3)c(=S)[nH]c2c1	7.3	0.3	11.3	0.1
Cc1nc2nc(-c3ccc(Cl)cc3Cl)nn2c(C)c1CCC(=O)O	1.8	0.1	80.2*	-0.2
COc1cc(-c2cn[nH]c2)cc2c(=O)[nH]c([C@H](N)Cc3cccc(F)c3)nc12	-1.9	-1.2	71.6*	-0.4
CC(C)CCNS(=O)(=O)c1ccc(Oc2ccc(S(=O)(=O)NCCC(C)C)cc2)cc1	10.1	0.0	33.2*	0.6
CCc1ccc(-c2cc(C(=O)Nc3ccc(C(=O)OC)cc3)c3ccccc3n2)cc1	6.8	1.3	1.5	0.0
CCCCn1c(SCCC)nc2sc3c(c2c1=O)CCC3	3.3	-1.4	0.6	0.0
